# Measured values: article PMC5540273 (PLoS ONE, 2017)
# Key:
# Settings in all cases: concentration: 1 μM, replicates: in singlicate; n = 1
# DMPK2 = tested on: T1, DMPK2
# T1 construct: gene CDC42BPG
# DMPK = tested on: DMPK
# DRAK1 = tested on: T2, DRAK1
# T2 construct: gene STK17A
# DRAK2 = tested on: T3, DRAK2
# T3 construct: gene STK17B
# DYRK1A = tested on: DYRK1A
# DYRK1B = tested on: DYRK1B
# DYRK2 = tested on: DYRK2
# EGFR = tested on: EGFR
# EIF2AK1 = tested on: EIF2AK1
# EPHA1 = tested on: EPHA1
# EPHA2 = tested on: EPHA2
# EPHA3 = tested on: EPHA3
# EPHA4 = tested on: EPHA4
# EPHA5 = tested on: EPHA5
# EPHA6 = tested on: EPHA6
# EPHA7 = tested on: EPHA7
# EPHA8 = tested on: EPHA8
# EPHB1 = tested on: EPHB1
# EPHB2 = tested on: EPHB2
# EPHB3 = tested on: EPHB3
# 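Also: KINOMEscan kinase panel screen.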
Compound,%Inh (DMPK2) [%],%Inh (DMPK) [%],%Inh (DRAK1) [%],%Inh (DRAK2) [%],%Inh (DYRK1A) [%],%Inh (DYRK1B) [%],%Inh (DYRK2) [%],%Inh (EGFR) [%],%Inh (EIF2AK1) [%],%Inh (EPHA1) [%],%Inh (EPHA2) [%],%Inh (EPHA3) [%],%Inh (EPHA4) [%],%Inh (EPHA5) [%],%Inh (EPHA6) [%],%Inh (EPHA7) [%],%Inh (EPHA8) [%],%Inh (EPHB1) [%],%Inh (EPHB2) [%],%Inh (EPHB3) [%]
COc1ccc(CSc2nnc(-c3ccc4ncsc4c3)o2)cc1C(F)(F)F,0,0,0,3,36,28,0,7,0,0,3,3,1,0,20,0,0,0,0,14
Fc1ccc(-c2nc[nH]c2-c2ccncc2)cc1 [SB-217360],71,0,0,0,6,0,33,31,0,0,0,9,4,0,1,0,5,1,0,0
CCc1ccc(-c2ccc3c(c2)-c2n[nH]cc2S(=O)(=O)N3C)cc1,0,0,0,0,0,11,0,0,0,11,2,0,0,5,0,0,0,0,10,0
CNCc1ccc2nc(NC(=O)c3ccc(C(C)(C)C)cc3)cn2c1,0,7,11,24,35,0,6,0,4,4,3,0,0,3,0,0,0,0,5,0
COc1ccc(Nc2nccc(NCCNC(=O)Nc3cc(C)ccc3C)n2)cc1 [GSK1379899],0,0,0,0,18,7,2,27,0,5,0,0,17,0,14,3,6,16,0,17
COC(=O)C(NC(=O)NC1CCN(c2ccnc(Nc3ccc(F)cc3)n2)C1)c1ccccc1 (stereo not drawn) [GSK1379712],1,0,2,0,0,17,13,23,0,10,0,0,3,0,2,0,10,10,11,1
COc1ccc(Nc2nccc(N3CCC(NC(=O)C(C)c4ccc(Cl)cc4)C3)n2)cc1 (stereo not drawn) [GSK1379735],0,0,8,0,12,0,3,14,77,0,25,9,14,0,11,18,17,13,0,9
Cn1cnc2c(N)ncnc21 [SKF-97623],0,0,8,0,0,36,0,13,0,0,0,0,0,9,0,0,0,0,0,0
CC(=O)c1c(C)c2cnc(Nc3ccn(C)n3)nc2n(C2CCCC2)c1=O,1,0,0,0,13,0,0,5,0,4,0,0,0,0,0,0,0,0,15,0
CCn1c(-c2ccccc2)nc2cnccc21 [SB-733416],0,0,32,12,23,0,0,37,0,22,10,0,24,10,29,7,5,7,15,26
CNC(=O)c1ccc(C)c(-n2c(C)cc(OCc3ccc(F)cc3F)c(Br)c2=O)c1,0,0,1,0,0,56,0,0,0,5,0,0,0,0,0,0,0,0,6,0
COc1cccc(C2=C(Nc3cc(Cl)c(O)c(Cl)c3)C(=O)NC2=O)c1 [SB-390767],0,0,2,0,38,0,2,0,0,8,19,0,28,0,30,9,17,11,0,26
Cc1ccccc1Cn1ccn2c(=O)cc(N3CCOCC3)nc12 [GSK2269905],0,0,0,0,16,0,0,15,8,4,4,0,19,0,14,0,11,10,0,20
Cc1c(Cn2c(C)c(C)n3c(=O)cc(N4CCOCC4)nc23)cccc1C(F)(F)F [GSK2328680],0,0,7,0,4,2,6,11,0,20,17,0,1,0,0,4,7,0,0,2
CN1c2ccc(-c3ccc(C(N)=O)cc3)cc2-c2[nH]ncc2S1(=O)=O,0,0,52,15,34,24,0,0,0,8,0,0,0,4,5,0,0,0,0,5
O=C1NC(=O)C(c2ccc(Cl)cc2)=C1Nc1ccc(O)cc1 [SB-340867],0,0,0,0,1,0,0,5,0,16,0,0,3,0,12,0,6,0,0,0
COc1ccc(CSc2nnc(-c3ccc4nccn4c3)o2)cc1C(F)(F)F,2,41,31,0,41,41,0,4,7,0,7,8,11,10,9,15,16,17,0,7
CCn1c(-c2c(N)noc2C)nc2cnccc21 [SB-737856],99.8,0,0,0,30,0,4,24,3,0,15,0,29,7,21,14,33,12,0,26
COC(=O)C(Cc1ccccc1)NC(=O)NC1CCN(c2ccnc(Nc3ccc(F)cc3)n2)C1 (stereo not drawn) [GSK1379714],0,0,0,0,10,10,0,31,0,7,38,4,1,0,0,2,5,0,11,0
CC(C)c1cc(-c2ccc3c(N)n[nH]c3c2)nc(N)n1 [GSK2250882],0,1,98.4,0,28,0,78,17,12,2,17,11,16,0,17,3,8,17,0,29
CC(=O)c1c(C)c2cnc(Nc3ccc(N4CCNCC4)cn3)nc2n(C2CCCC2)c1=O,96,15,8,5,0,0,0,4,0,24,16,0,0,0,0,0,0,0,0,3
